Screening results: PubChem, National Center for Advancing Translational Sciences (NCATS)
Hits are enriched below; roughly 15% of the tested compounds scored in any of these assays.
ELG1 repair inh – blocks ELG1-dependent DNA repair in HEK293T cells. HEK293T ELG1-luciferase reporter, luminescence, 16 h; DNA damage induced by 5-fluorouridine. Potency, µM (doses to about 46.1 µM), for inactives: at the highest dose activity change, negative = inhibition, usual class: inhibitors. 2.3% of 330,000 active. AID 504467; note: nearly all actives have a fitted effect of over 55% in size
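HEK293T cells expressing luciferase-tagged ELG1 (2,000/well) received 5-Fluorouridine plus compound or DMSO for 16 hr at 37 °C. Luciferase was read by ONE-Glo luminescence after 30 min at room temperature.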
Gal4-VP16 FLuc – counter-screen for ROR gamma inhibitors: Gal4-VP16 reporter; Drosophila S2 Gal4-VP16 UAS-luciferase, luminescence, 20 h; Potency, µM (doses to about 53.6 µM), for inactives: top-dose activity, negative = inhibition, most hits filed as inhibitors; 3.5% of 310,000 active;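 note: Gal4-VP16 expression switched on by copper sulfate through the metallothionein promoter; nearly all actives have a fitted effect of over 50% in size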
TDP1 cell noCPT – qHTS for Inhibitors of human tyrosyl-DNA phosphodiesterase 1 (TDP1): qHTS in cells in absence of CPT. Potency, µM (series often up to 46.2 µM), for the others: at the highest dose activity change, negative = growth inhibition, most hits filed as inhibitors. 15% of 420,000 active. DT40 Tdp1-/- hTDP1 cells, no CPT, ATP luminescence, 48 h; note: nearly all actives have a fitted effect of over 55% in size
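No-CPT arm: Tdp1-/-;hTDP1 DT40 cells (400/well) plus compounds, incubated ≥48 hr at 37 °C. Readout CellTiter-Glo luminescence.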
ALOX12 inh – ALOX12 (human) lipoxygenase inhibition. purified 12hLO, xylenol orange hydroperoxide absorbance. Potency, µM (series often up to 108 µM), for the others: at the highest dose activity change, negative = inhibition, usual class: inhibitors. 1.1% of 580,000 active. AID 1671190
Target sequence (P18054 whole entry, looked up): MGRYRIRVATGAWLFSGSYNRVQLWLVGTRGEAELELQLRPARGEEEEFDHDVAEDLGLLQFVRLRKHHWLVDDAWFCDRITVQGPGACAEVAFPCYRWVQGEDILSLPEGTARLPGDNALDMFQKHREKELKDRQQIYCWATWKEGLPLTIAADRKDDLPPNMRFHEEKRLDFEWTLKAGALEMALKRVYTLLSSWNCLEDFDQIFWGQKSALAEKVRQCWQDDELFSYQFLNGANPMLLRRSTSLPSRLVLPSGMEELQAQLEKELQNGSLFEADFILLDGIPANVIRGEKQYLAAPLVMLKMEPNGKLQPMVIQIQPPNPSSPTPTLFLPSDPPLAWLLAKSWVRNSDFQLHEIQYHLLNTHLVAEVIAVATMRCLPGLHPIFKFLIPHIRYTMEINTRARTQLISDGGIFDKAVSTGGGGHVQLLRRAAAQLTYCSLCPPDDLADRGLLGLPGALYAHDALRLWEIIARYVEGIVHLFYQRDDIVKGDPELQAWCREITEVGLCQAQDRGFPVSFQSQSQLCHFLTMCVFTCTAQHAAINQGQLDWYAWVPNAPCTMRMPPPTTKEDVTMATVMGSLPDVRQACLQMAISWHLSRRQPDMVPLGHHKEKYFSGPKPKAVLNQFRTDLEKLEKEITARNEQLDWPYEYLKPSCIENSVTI
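Hydroperoxide product was detected by ferrous iron/xylenol orange as the 573 to 405 nm absorbance ratio. Arachidonic acid at 40 uM (final) was turned over for 30 min at room temperature by 150 nM human 12hLO, pH 7.0 Hepes buffer, after 15 min compound preincubation.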
DT40 TDP1 CPT – growth inhibition of DT40 Tdp1-/-;hTDP1 cells with camptothecin (screen for TDP1 inhibitors); Potency, µM (highest dose often 46.2 µM), for inactives: at the highest dose activity change, negative = growth inhibition, most hits filed as inhibitors; AID 686979; chicken DT40 Tdp1-/-;hTDP1 cells + 20 nM CPT, ATP luminescence, 48 h; 12% of 420,000 active; note: nearly all actives have a fitted effect of over 55% in size
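Cell growth measured by CellTiter-Glo luminescence after a minimum 48 h, 37 C compound exposure with 20 nM CPT in Tdp1-knockout DT40 cells stably expressing hTDP1, seeded 400/well; qHTS titration format.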
RORgamma inh – ROR gamma (mouse) transcription inhibition; P51450; Drosophila S2 Gal4-RORgamma UAS-luciferase reporter, 20 h; Potency, µM (titrated, usually from 53.6 µM), inactives show at the top dose activity change, negative = inhibition, most hits filed as inhibitors; 5.4% of 310,000 active; AID 2551; note: nearly all actives have a fitted effect of over 60% in size
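Luciferase reporter read in Schneider cells carrying Gal4-RORγ (mouse) and UAS-Photinus luciferase; cells given compound 1 h before 700 uM copper sulfate induction, then incubated 20 h at ambient temperature.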
* marks the source's active call; other numbers are inactive results; ? = inconclusive; . = no result shown; [ ] = another dose, or the depositor's remark. Calls come from the whole dose curve; as a rule, active = well fitted curve in the direction sought with a large enough effect; inconclusive = small, poorly fitted or top-dose-only effect, or another doubt; inactive = no such curve, though single readings can be large; an effect the other way counts as inactive or inconclusive. % is set by controls: 0 for no effect and ±100 for the full control effect; potency is the fitted concentration of half-maximal effect.

SMILES	ELG1 repair inh	Gal4-VP16 FLuc	TDP1 cell noCPT	ALOX12 inh	DT40 TDP1 CPT	RORgamma inh
Cn1c(=O)[nH]c(=O)c2c1nc(N1CCN(CC(N)=O)CC1)n2Cc1ccc(Cl)cc1	.	.	.	10%	.	.
CCn1c(CNC(=O)COc2ccc(C(C)C)cc2)nnc1SCC(=O)Nc1ccc(F)cc1	?	4%	-21%	2%	-6%	12%
CCOC(=O)CSc1nc2ccccc2c(=O)n1CC1CCC(C(=O)NCc2ccco2)CC1 (stereo not drawn)	-16%	-14%	23µM*	?	?	-5%
Cc1ccc(NC(=O)CSc2ccccc2NC(=O)c2ccccc2Cl)cc1Cl	23µM*	-27%	18µM*	9%	?	?
OC(CSCCc1ccccn1)C(O)CSCCc1ccccn1 (stereo not drawn)	.	.	.	16%	.	.
Cc1ccc(-c2cc(-c3ccco3)c3c(N)c(C(=O)NN)oc3n2)cc1	13µM*	-26%	?	116%	?	1%
CC(=O)Nc1ccc(NC(=O)CCc2ncc(-c3ccc(F)cc3F)o2)cc1	.	.	.	-3%	.	.
CCOc1ccc(S(=O)(=O)NCCc2csc(-c3ccc(Cl)cc3)n2)cc1	.	.	5.8µM*	?	6.5µM*	.
Cc1cc(Nc2ccc(Br)cc2)nc(-c2ccccc2O)n1	5%	-15%	-25%	?	?	?
Cc1ccccc1C(=O)Nc1ccnn1C1CCN(C(C)Cc2ccccc2F)CC1 (stereo not drawn)	?	3%	-54%	-4%	23µM*	0%
COc1cc(C#N)ccc1OC(C)C(=O)c1ccc(Cl)cc1 (stereo not drawn)	.	.	.	-15%	.	.
COc1ccc(-c2cn3nc(N4CCCC(C(=O)Nc5ccccc5F)C4)sc3n2)cc1 (stereo not drawn)	.	.	15µM*	0%	21µM*	.
CCc1cc(=O)oc2cc(C)c(CN3CCCCC3)c(O)c12	11%	4%	-24%	?	-18%	5%
CC(=O)N(C1CCOCC1)C1CCN(S(=O)(=O)c2ccccc2)CC1	.	.	.	6%	.	.
S=C(NCc1ccco1)Nc1cc(-c2ccccc2)[nH]n1	-13%	?	?	5µM*	12%	6.3µM*
CCCOCCNC(=O)c1c(C)noc1-c1cccc(F)c1	.	.	.	33%	.	.
Cc1nn(-c2ccccc2)c(C)c1C(=O)NCCc1ccccc1	?	-2%	-12%	3%	-8%	-11%
Cc1cc(C(=O)NC(C)CCc2ccccc2)c2cccc(C)c2n1 (stereo not drawn)	.	.	.	26%	.	.
Cc1ccc(S(=O)(=O)N2CCC(c3nnc(-c4cccc(C)c4)o3)CC2)cc1	.	.	3.7µM*	?	3.7µM*	.
O=C(NCc1ccc(C(=O)N2CCCCC2)cc1)c1cc2ccccc2oc1=O	.	.	.	-19%	.	.
C/C1=C\CCCCc2cc(O)ccc2OC(=O)CC1	.	.	.	4%	.	.
CCOc1cc(C)c(C(C)C)cc1S(=O)(=O)n1ccnc1C	.	.	.	48%	.	.
CCc1ccc(NC(=O)N(Cc2c[nH]c3ccccc23)C2CCCCC2)cc1	.	.	6.5µM*	-7%	7.3µM*	.
CCOC(=O)/C(=C\c1ccccc1)C(=O)CCN1CCOCC1	.	.	1.5µM*	?	1.6µM*	.
COc1ccc(OC)c(CCNC(=O)c2ccc3c(c2)c(C)c(C)n3Cc2ccccc2)c1	.	.	?	-27%	16µM*	.
SMILES	ELG1 repair inh	Gal4-VP16 FLuc	TDP1 cell noCPT	ALOX12 inh	DT40 TDP1 CPT	RORgamma inh
CCOc1ccc(S(=O)(=O)N2CCN(Cc3ncc(-c4ccccc4)o3)CC2)cc1	.	.	.	9%	.	.
CC(C)=CCC[C@H](C)C[C@@H]1Cc2[nH][nH]c(=O)c2[C@H](c2ccc(F)cc2)O1	.	.	21µM*	?	?	.
O=C(Nc1ccccc1F)c1cnn2c1NC(=C1CC1)C=C2C(F)F	.	.	-12%	.	-3%	.
Cn1nc(-c2ccccc2F)c2cc(C(=O)NCCc3ccc(Cl)cc3)sc21	.	.	16µM*	2%	?	.
Cc1ccc(C(=O)N2CCC(Oc3ccc(NC(=O)c4ccccc4)cn3)C2)cc1 (stereo not drawn)	.	.	.	-3%	.	.
Clc1ccc2c(ccc[n+]2CCc2ccccc2)c1	.	.	?	.	-30%	.
O=C(Cc1ccc(Cl)cc1)Nc1cccc(S(=O)(=O)N2CCCCC2)c1	?	.	21µM*	-6%	?	.
O=C(Nc1ccccc1C(=O)c1ccccc1)c1ccc(-c2ccccc2)cc1	.	.	.	-29%	.	.
CC(=O)N1CCc2c(sc(NC(=O)C3CC3)c2-c2nc3ccccc3s2)C1	?	-6%	15µM*	?	16µM*	-1%
Cc1ccc(S(=O)(=O)Nc2ccc(-c3ccc(N4CCCCCC4)nn3)cc2)cc1C	.	.	-49%	-12%	2.9µM*	.
Fc1ccccc1/C=C1\CCCC2=C1NC(=S)NC2c1ccccc1F (stereo not drawn)	?	11µM*	?	32µM*	?	2.5µM*
O=C(NCC(c1ccco1)N1CCc2ccccc2C1)c1cccc(F)c1 (stereo not drawn)	3%	.	-19%	?	-12%	.
Cc1ccc(C(=O)N(C)C2CCCCC2)cc1Br	.	.	.	2%	.	.
CCNC(=O)N1CCC2(CC1)CC(N(CC)CC)CCO2 (stereo not drawn)	.	.	.	47%	.	.
Cc1ccc2c(c1)c(=O)c(C(=O)c1ccc3c(c1)OCO3)cn2Cc1cccc(F)c1	.	.	16µM*	3%	?	.
Cc1cc(C(=O)NC(=S)Nc2cccc(C(=O)O)c2C)ccc1[N+](=O)[O-]	6%	-9%	7%	20µM*	-1%	0%
O=C(NCCc1ccc(Cl)cc1)c1ccc2c(c1)N(Cc1ccc(F)cc1Cl)C(=O)CS2	.	.	6.5µM*	-18%	?	.
COc1ccc(-c2c(-c3ccccc3)c(C(=O)C(=O)NCCCN(C)C)n3ccc4cc(OC)c(OC)cc4c23)cc1OC	-10%	?	18µM*	?	3.3µM*	?
Cc1ccc2[nH]c(=O)c(CN(Cc3cccnc3)C(=O)c3ccncc3)cc2c1	0%	-7%	21µM*	-7%	?	-8%
Cc1ccc(-n2ncc3c(Nc4ccccc4C)ncnc32)cc1	.	.	16µM*	-2%	?	.
Cc1cccc(-c2cc(C(=O)N/N=C/c3cccnc3)c3ccccc3n2)c1	.	.	?	236%	?	.
O=S(=O)(CCc1ccccc1Cl)c1ccccc1	.	.	.	-30%	.	.
